High-throughput results from PubChem BioAssay.
The list is a sample of the results.
aSyn UTR act: Activators working through SNCA 5'UTR binding (MLPCN); 300,000 compounds, 7.1% hits; alpha-synuclein 5'UTR reporter, activators screen; activity score, % (tested at 7.5 µM), hits read low; in the data active means activity score below about -60%
The depositor's hits bear a star.

What do the screens show for `O=C(O)c1ccc(NC(=S)NC(=O)c2ccc(-c3ccccc3)cc2)cc1`?
aSyn UTR act: -97*

Results for Cc1noc(C)c1CSc1nc2[nH]ncc2c(=O)n1-c1ccccc1 ?
aSyn UTR act: 51

Results for Cc1nc2oc(C(=O)c3ccccc3)c(N)c2c2c1COC(C)(C)C2 ?
aSyn UTR act: -83*

What do the screens show for `N/C(=N\OC(=O)c1ccc(Cl)c(Cl)c1)c1cccnc1`?
aSyn UTR act: -138*

How did Cc1ccc(NC(=O)C(=O)NCC2CCCO2)cc1 (stereo not drawn) do in these assays?
aSyn UTR act: -85*

How did Cc1cc(O)ccc1Nc1nc2ccccc2nc1Nc1ccc(O)cc1C do in these assays?
aSyn UTR act: -106*

Results for NC(=O)c1cc2c3ccccc3ccn2c1-c1ccccc1 ?
aSyn UTR act: 113

How did COc1ccc2nc(NC(=O)Nc3ccccc3OC)sc2c1 do in these assays?
aSyn UTR act: -89*

Results for COc1cc(/C=N/Nc2nc(N3CCCC3)nc(N3CCCC3)n2)ccc1OCc1ccccc1F ?
aSyn UTR act: -72*

What do the screens show for `COc1ccc(C(=O)Nc2nnc(Cc3ccc(OC)c(OC)c3)s2)c(OC)c1`?
aSyn UTR act: -82*

What do the screens show for `Cc1cc(C)n(-c2nc(-c3ccccc3)cs2)n1`?
aSyn UTR act: -89*

How did CCN(CC)c1ccc(/C=C/C(=O)C2C(=O)C=C(C)OC2=O)cc1 (stereo not drawn) do in these assays?
aSyn UTR act: -240*

Results for O=C(CSc1nnc(SCc2ccccc2Cl)s1)N/N=C/c1c[nH]c2ccccc12 ?
aSyn UTR act: -94*

What do the screens show for `C/C(=N\NC(=O)c1cc(-c2cccs2)nc2ccccc12)c1ccccn1`?
aSyn UTR act: 79

How did Oc1ccc(-c2csc(Nc3ncccn3)n2)cc1 do in these assays?
aSyn UTR act: -154*

Results for C=CCN=c1scc(-c2ccccc2)n1/N=C/c1ccccn1 ?
aSyn UTR act: -68*

How did O=C(NC(Nc1nc2ccc([N+](=O)[O-])cc2s1)(C(F)(F)F)C(F)(F)F)c1cccnc1 do in these assays?
aSyn UTR act: 60

Results for COc1ccc(-c2csc(N3N=C(C)C(C)C3=O)n2)cc1 (stereo not drawn) ?
aSyn UTR act: -87*

How did Cc1cc2nc(-c3ccc(SCC(=O)Nc4ccc5c(c4)OCCO5)nc3)[nH]c2cc1C do in these assays?
aSyn UTR act: -207*

Results for C/C(=N\NC(=O)c1ccco1)c1ccc(NC(=O)c2ccccc2)cc1 ?
aSyn UTR act: -126*

How did CC1(C)Cc2c(sc(NC(=O)Nc3ccccc3)c2C(N)=O)CO1 do in these assays?
aSyn UTR act: -158*

What do the screens show for `CCc1cccc(NC(=O)Nc2ccc3c(c2)OCO3)c1`?
aSyn UTR act: -65*

Results for CCOC(=O)c1ccc(N/C=C2\CCCCC2=O)cc1 ?
aSyn UTR act: -127*

How did COc1cc2c(cc1NC(=S)Nc1cccc(C)c1)oc1ccccc12 do in these assays?
aSyn UTR act: -124*

What do the screens show for `CC(=O)c1ccc(-c2ccc(C(=O)N3CCN(c4ccc(F)cc4)CC3)o2)cc1`?
aSyn UTR act: -73*

How did O=C(N/N=C/C=C\c1ccccc1[N+](=O)[O-])c1cc(-c2ccc3ccccc3c2)n[nH]1 do in these assays?
aSyn UTR act: -88*

Results for Cc1nc2ccccc2nc1N/N=C/c1ccc(O)cc1 ?
aSyn UTR act: -87*

Results for Fc1ccc(/C=N/Nc2nc3ccccc3[nH]2)cc1F ?
aSyn UTR act: -159*

Results for O=[N+]([O-])c1ccc(/C=N/Nc2ccccn2)cc1 ?
aSyn UTR act: -188*

How did Cc1cccc(-n2ncc3c(NNC(=O)c4ccco4)ncnc32)c1 do in these assays?
aSyn UTR act: -133*

What do the screens show for `CCN(CC)S(=O)(=O)c1cc(C(=O)NC2CCCCC2)ccc1C`?
aSyn UTR act: -111*

How did Cc1[nH]n(-c2ccc([N+](=O)[O-])cc2)c(=O)c1C=NCC1CCCO1 (stereo not drawn) do in these assays?
aSyn UTR act: -88*

How did COc1ccc(CNCCC(c2ccc(OC(C)C)cc2)c2ccccc2OC)cc1 (stereo not drawn) do in these assays?
aSyn UTR act: 134

Results for CN(C)C(=O)N1CCCC(C(=O)NCCc2ccccc2)C1 (stereo not drawn) ?
aSyn UTR act: -91*

What do the screens show for `Cc1nn(-c2ccc(Cl)c(Cl)c2)c(=O)c2ccccc12`?
aSyn UTR act: -64*

How did Cc1cc(C)c(OCC(=O)Nc2cccc(O)c2)cc1C do in these assays?
aSyn UTR act: -114*

What do the screens show for `CCN1CCN(Cc2ccc(NC(=O)c3cc(NC(=O)c4cncc(-c5cccs5)c4)cc(OC)c3)cc2C(F)(F)F)CC1`?
aSyn UTR act: 109

What do the screens show for `COc1c(C(=O)NNC(=O)c2ccccc2)csc1Br`?
aSyn UTR act: -82*

How did CCn1c2ccccc2c2cc(NC(=O)CSc3nnc(-c4cccc(F)c4)o3)ccc21 do in these assays?
aSyn UTR act: -68*

Results for COc1ccc(Cl)cc1C(=O)Nc1ccc(Br)c(C)n1 ?
aSyn UTR act: -78*

How did O=C(Nc1ccccc1)C1=C[C@@H](c2ccccc2)C[C@@H](OCc2ccc(CO)cc2)O1 do in these assays?
aSyn UTR act: -94*

Results for O=[N+]([O-])c1ccc(-c2nc(-c3ccncc3)no2)cc1 ?
aSyn UTR act: -74*

What do the screens show for `CC(=O)c1cccc(Nc2c3c(nc4ccccc24)CCC3)c1`?
aSyn UTR act: 75

What do the screens show for `O=C1CCCCC1Sc1nnc(Nc2ccccc2)s1` (stereo not drawn)?
aSyn UTR act: -127*

What do the screens show for `COc1ccccc1/C=C/C(=O)Nc1ccc2c(c1)CCC2`?
aSyn UTR act: -151*

What do the screens show for `Cc1ccc(-c2ccc(/C=C3\SC(N4CCOCC4)=NC3=O)o2)cc1`?
aSyn UTR act: -72*

What do the screens show for `Nc1cc(-c2nc3ncccc3o2)ccc1Cl`?
aSyn UTR act: -273*

What do the screens show for `CNC(=O)c1cccnc1Nc1cccc(C(F)(F)F)c1`?
aSyn UTR act: -148*

Results for COC(=O)C1C(=O)c2c([nH]c(C(=O)OCC3CCCO3)c2C)CC1C (stereo not drawn) ?
aSyn UTR act: -113*

How did Cc1nc(NC(=O)c2cncc(Br)c2)ccc1Br do in these assays?
aSyn UTR act: -109*

Results for COc1ccc(NC(=O)CSc2ccc(C)cc2)cc1 ?
aSyn UTR act: -149*

Results for O=c1/c(=C\c2cccnc2)sc2nc3ccccc3n12 ?
aSyn UTR act: -107*

How did O=C(NCCc1ccccc1)c1cnc(Cl)c(Cl)c1 do in these assays?
aSyn UTR act: -119*

How did CCOC(=O)c1cnc2c(OC)cccc2c1N1CCN(c2ccccc2OC)CC1 do in these assays?
aSyn UTR act: 62

What do the screens show for `Fc1cnc(N2CCc3ccccc32)nc1N1CCc2ccccc21`?
aSyn UTR act: -82*

What do the screens show for `O=C(NCc1ccco1)c1sc2cc(Cl)ccc2c1Cl`?
aSyn UTR act: -66*

How did COc1cc(OC)cc(C(=O)NCC(=O)OCc2nc3ccccc3s2)c1 do in these assays?
aSyn UTR act: -184*

What do the screens show for `COc1ccc(C)cc1NC(=O)c1cc2c(s1)CCC2`?
aSyn UTR act: -143*

How did COCCn1c(=O)c2c(nc3n2CC(C)CN3CCc2ccccc2)n(C)c1=O (stereo not drawn) do in these assays?
aSyn UTR act: 67

How did CC(C)(C)C(=O)N/C(N)=N/c1nc2ccccc2o1 do in these assays?
aSyn UTR act: -63*

How did NC(=O)c1ccc2nc(NC(=O)c3ccc(N)cc3)sc2c1 do in these assays?
aSyn UTR act: -79*

How did CC(=O)c1cnc2c(-c3ccccc3)cnn2c1C do in these assays?
aSyn UTR act: -68*

How did CCCCOc1ccc(-c2ncc([N+](=O)[O-])cn2)cc1 do in these assays?
aSyn UTR act: -133*

Results for Cc1ccc(C(=O)c2cc([N+](=O)[O-])ccc2N2CCCCC2)c(C)c1 ?
aSyn UTR act: 69
